Test results from PMC7819943, “Rice protein-binding microarrays: a tool to detect cis-acting elements near promoter regions in rice”.
Whole data set: some 35,000 sequences, median “fluorescence intensity (a.u.)” near 10,000, cut for the highest 2% near 52,000. The entries come from a sample that favours the highest values as a whole.

Each sequence was assayed against T1, OsWOX13 (Oryza sativa, UniProt Q5QMM3 1-267) (assay: protein-binding microarray (RPBM); PBS, 2% BSA, 51.3 ng/ul salmon testes DNA, 50 uM zinc acetate, 200 nM TF, 25 C, 1 h; high values mean tight binding). Details: protein: recombinant; tags: N-terminal polyhistidine and DsRed monomer fusion (pET32a); label: CyDye5-dUTP incorporated in the synthesized complementary strand; 3' TTTTT single-stranded linker to array surface; dsDNA, one strand shown.
T1 sequence: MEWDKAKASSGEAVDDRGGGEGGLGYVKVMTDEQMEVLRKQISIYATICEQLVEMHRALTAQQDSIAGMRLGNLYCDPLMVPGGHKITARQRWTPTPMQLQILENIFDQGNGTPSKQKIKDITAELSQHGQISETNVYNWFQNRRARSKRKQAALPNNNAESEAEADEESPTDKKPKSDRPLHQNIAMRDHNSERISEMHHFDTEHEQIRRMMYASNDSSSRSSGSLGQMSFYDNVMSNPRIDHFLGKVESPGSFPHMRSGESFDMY
Method in brief: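 Transcription factors, each fused N-terminally to a polyhistidine tag and DsRed, were expressed in E. coli BL21-CodonPlus and purified on Ni–NTA. A custom Agilent array was made double-stranded by primer extension with Cy5-dUTP and blocked with 2% BSA. It was incubated with 200 nM protein in PBS, 2% BSA, salmon testes DNA and 50 µM zinc acetate at 25 °C for 1 h, then washed. The binding signal is per-feature fluorescence intensity (arbitrary units) read on an Axon 4000B scanner.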

Sequence	binding signal
ATATTTAATTTGATACTACCTATAAACCGCACAAGCTGCACGGAGTCACCTAGTGCAG	16800 fluorescence intensity (a.u.)
TTGAGCACTAATTAATCATTAGGTGGCCTAATCAACAGCTCGGAGTCACCTAGTGCAG	22000 fluorescence intensity (a.u.)
ATTAATTATCTAATTAATTAATTAGCCCATCTGCTTACTTCGGAGTCACCTAGTGCAG	65000 fluorescence intensity (a.u.)
TTTGATAAAATCATAGATGTAGATTTTAATGTGATCTGAGCGGAGTCACCTAGTGCAG	6270 fluorescence intensity (a.u.)
ACATAACATATGAGATTGAAATTTCTTGAACCATACATTACGGAGTCACCTAGTGCAG	9950 fluorescence intensity (a.u.)
GTGGCATTTAGGTAATTAATTTAGTTTTATTTGTTACCTGCGGAGTCACCTAGTGCAG	10200 fluorescence intensity (a.u.)
ATATAAATATTAGTAATCAATTGAGGGAACATTTGATTTGCGGAGTCACCTAGTGCAG	11300 fluorescence intensity (a.u.)
GAATCTTGAAATTGAGCTGATTAATTTTCTTCTTGTTGAGCGGAGTCACCTAGTGCAG	11800 fluorescence intensity (a.u.)
CGTCTACCGTGATTGTTTCGATACAATTGTGTGCAAGTTACGGAGTCACCTAGTGCAG	21200 fluorescence intensity (a.u.)
CGTTTAATTGTGTATATATATAGCCACATTAAAGTACACACGGAGTCACCTAGTGCAG	11100 fluorescence intensity (a.u.)
ATGATTTTCATCCGTTAGATTTGATGAATAAAGTATGAAGCGGAGTCACCTAGTGCAG	11100 fluorescence intensity (a.u.)
AACGTATTTGGCCCAATTAAGTATATACATATGTAATGCGCGGAGTCACCTAGTGCAG	3420 fluorescence intensity (a.u.)
GATGAACATTGATTTGCTCGGATCTTGGATGCTGTTTGTGCGGAGTCACCTAGTGCAG	20800 fluorescence intensity (a.u.)
TATGAGATATCATTTAATTATATAATAAATATAATGATGTCGGAGTCACCTAGTGCAG	4610 fluorescence intensity (a.u.)
CTCACATGTTAATTACCATCAATGTATTTTACTCTTTTAACGGAGTCACCTAGTGCAG	16700 fluorescence intensity (a.u.)
CTAGATTGAGAGCATCTGATTCAATAATTAGACTTTCAATCGGAGTCACCTAGTGCAG	45100 fluorescence intensity (a.u.)
TAAATTTTGACTGATAAGTATAAGTATAAGCGAAAAGATTCGGAGTCACCTAGTGCAG	12400 fluorescence intensity (a.u.)
TAGCCAATCTAATAGCTCATTCATATAATAATTACATACTCGGAGTCACCTAGTGCAG	4410 fluorescence intensity (a.u.)
ATATTGATTGATTGGTTATTCGCAAGAAACATGACTGTTCCGGAGTCACCTAGTGCAG	63800 fluorescence intensity (a.u.)
GATAAGTGATTGATTAACTACTAATTTAATTATCACTGTGCGGAGTCACCTAGTGCAG	63300 fluorescence intensity (a.u.)
AGTAATTTACTTGCTAGCTTGCAACTATTTCTTAGTACATCGGAGTCACCTAGTGCAG	3460 fluorescence intensity (a.u.)

Sequence	binding signal
TGGTCCTTTACATTGCAATTAATTTGTTTGGAATTTATTACGGAGTCACCTAGTGCAG	8240 fluorescence intensity (a.u.)
GAGCTCAGCTTGCAGGGAGCTTGGGTGTGTGATCATACACCGGAGTCACCTAGTGCAG	63900 fluorescence intensity (a.u.)
ATTTTACAGGGTGATTTGAACATACAGTAATTATGGCCAACGGAGTCACCTAGTGCAG	6520 fluorescence intensity (a.u.)
ACCAATCACAACCATTCTTCTTCACTTACTTTCTCTTTTCCGGAGTCACCTAGTGCAG	6630 fluorescence intensity (a.u.)
TAATGGTTTTCAGACAAATGGATAATTAAGCTGATAGCGACGGAGTCACCTAGTGCAG	65400 fluorescence intensity (a.u.)
ATTTATTAATATTAATATTATTGTGGGAAATTTTAGAATGCGGAGTCACCTAGTGCAG	3460 fluorescence intensity (a.u.)
TGGGAGATTGTATTAAACAGAGGAGAACGATGGCGAAAGGCGGAGTCACCTAGTGCAG	6630 fluorescence intensity (a.u.)
CCTAATAATTAATTAATGATGCACGAGGGATTATCCAACTCGGAGTCACCTAGTGCAG	53200 fluorescence intensity (a.u.)
GAGTACAGATGAAATTTGTAGAAATTGGAATGGTCATGTACGGAGTCACCTAGTGCAG	3810 fluorescence intensity (a.u.)
CTTTGATTACATCAAGCCACTGAATTATCAGTTATAATCTCGGAGTCACCTAGTGCAG	23100 fluorescence intensity (a.u.)
ATAATTAGTACCTTATAATAAGTAGCACAATCTTCGTGTTCGGAGTCACCTAGTGCAG	7900 fluorescence intensity (a.u.)
ATTAATTAAAGCTAATTAAACGATGTTGTTTATTAGGCTTCGGAGTCACCTAGTGCAG	58700 fluorescence intensity (a.u.)
ATTTGATTGACGAGGTATAGTAAAATGCGTCAACTTATGTCGGAGTCACCTAGTGCAG	63200 fluorescence intensity (a.u.)
AGGCTAATTAACAGAGAGGGGACAATATGCAACAACGTATCGGAGTCACCTAGTGCAG	24000 fluorescence intensity (a.u.)
TGCTAGAATGATTTACGTTATGAAACTGAGGGAGTACATCCGGAGTCACCTAGTGCAG	5380 fluorescence intensity (a.u.)
AGGAAAATGTGGTGAGTAATTAGGTTATAATTTATTGAGTCGGAGTCACCTAGTGCAG	4100 fluorescence intensity (a.u.)
AACTTAATTAAATTTAAAGCAGTTTGATTTTGACTAAAGTCGGAGTCACCTAGTGCAG	31800 fluorescence intensity (a.u.)
AAAATAAACAAATCTATCCACTAACAATTTGACATGATATCGGAGTCACCTAGTGCAG	7240 fluorescence intensity (a.u.)
TTAATTAGGTTTAATAGATTCATCTCGCAGTTTACAGGCACGGAGTCACCTAGTGCAG	18500 fluorescence intensity (a.u.)
TATTGATTGATTGGTTAGTACTACAGTACTGTAGGAGTGGCGGAGTCACCTAGTGCAG	64700 fluorescence intensity (a.u.)
ATCCATGATTAACAGTTGATTACTGTAGCAAATCATGGATCGGAGTCACCTAGTGCAG	34400 fluorescence intensity (a.u.)
